Data published in PubChem BioAssay (Tox21).
Inconclusive results are not listed. Activity calls are given as the source filed them. Unless noted, calls follow the shape of the full dose curve.

What was measured:
[1] = Nuclear factor erythroid 2-related factor 2/antioxidant responsive element (Nrf2/ARE) small molecule agonists: qHTS cell viability counter screen in human keratinocytes (AID 1919968; active = well fitted curve in the direction sought with a large enough effect in the repeat runs; an effect the other way counts as inactive or inconclusive; also: nearly all actives have a fitted effect of over 55% in size; also: potency is read from the fitted curve at half-maximal effect)
Outline: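 Parallel cytotoxicity read: KeratinoSens HaCaT cells, compound treatment 23 h, viability by CellTiter-Fluor fluorescence 1 h post-reagent.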

[2] = Nuclear factor erythroid 2-related factor 2/antioxidant responsive element (Nrf2/ARE) small molecule agonists: luciferase reporter gene qHTS assay in human keratinocytes (AID 1919969); also: nearly all actives have a fitted effect of over 35% in size
[3] = target: Gonadotropin-releasing hormone receptor (Homo sapiens) (UniProt P30968); assay: Human gonadotropin-releasing hormone receptor (GnRHR) small molecule agonists, calcium flux assay in GnRHR-HEK293 cells (AID 1920063); also: nearly all actives have a fitted effect of over 35% in size
Gonadotropin-releasing hormone receptor (Homo sapiens), sequence (P30968 whole entry, looked up): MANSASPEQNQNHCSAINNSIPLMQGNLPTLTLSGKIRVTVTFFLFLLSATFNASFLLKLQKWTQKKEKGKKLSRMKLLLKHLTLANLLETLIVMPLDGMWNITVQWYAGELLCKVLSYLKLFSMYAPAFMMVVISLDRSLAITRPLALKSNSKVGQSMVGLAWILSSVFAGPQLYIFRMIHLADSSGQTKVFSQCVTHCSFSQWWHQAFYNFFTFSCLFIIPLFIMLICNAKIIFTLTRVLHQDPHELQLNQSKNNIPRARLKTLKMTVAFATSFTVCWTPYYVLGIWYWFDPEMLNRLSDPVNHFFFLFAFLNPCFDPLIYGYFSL
Outline: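 Calcium flux, agonist mode, human GnRHR stably integrated in HEK293; dye 1 h at 37 C before compound; Ex/Em=480/540 kinetic read, 3 min; 15 concentrations, triplicate.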

[4] = target: KiSS-1 receptor (Homo sapiens) (UniProt Q969F8); assay: Human kisspeptin (KISS1R) small molecule agonists, calcium flux assay in KISS1R-HEK293 cells (AID 1920064; active = well fitted curve in the direction sought with a large enough effect in the repeat runs; an effect the other way counts as inactive or inconclusive)
KiSS-1 receptor (Homo sapiens), sequence (Q969F8 whole entry, looked up): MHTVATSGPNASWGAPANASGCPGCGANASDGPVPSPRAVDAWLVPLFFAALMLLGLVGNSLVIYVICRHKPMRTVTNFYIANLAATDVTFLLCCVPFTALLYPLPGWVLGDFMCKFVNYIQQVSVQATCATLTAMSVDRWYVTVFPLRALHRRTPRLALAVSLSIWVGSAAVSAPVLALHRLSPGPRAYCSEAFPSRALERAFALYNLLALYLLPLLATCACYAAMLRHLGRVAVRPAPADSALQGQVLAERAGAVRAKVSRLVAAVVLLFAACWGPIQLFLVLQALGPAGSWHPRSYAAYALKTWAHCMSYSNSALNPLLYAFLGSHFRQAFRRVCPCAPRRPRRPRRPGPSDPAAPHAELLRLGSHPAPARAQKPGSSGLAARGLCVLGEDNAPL
Outline: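 Triplicate 15-concentration series were applied to dye-loaded human KISS1R HEK293 cells, and agonist-evoked calcium fluorescence was captured for 3 min.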

[5] = G protein-coupled receptor (GPCR) small molecule agonists, calcium flux assay: HEK293 wild type cell line counter screen (AID 1920065)
Outline: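 Non-specific calcium responders were flagged by adding DMSO-dissolved compounds to dye-loaded cells and reading 480/540 nm fluorescence each second for 3 min; ATP served as positive control.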

[6] = p53 small molecule agonists, cell-based qHTS assay with human liver microsomes (AID 1963577);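 also: p53 response element beta-lactamase reporter cells with liver microsomes plus NADPH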
Outline: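 16 h, 37 C exposure of p53RE-bla cells to compounds with human liver microsomes and NADPH (0.5 mg/mL final each); detection via LiveBLAzer mixture, 2 h dark at room temperature.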

[7] = p53 small molecule agonists, cell-based qHTS assay with rat liver microsomes (AID 1963578)
Outline: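 With rat liver microsomes and NADPH present (0.5 mg/mL final each), p53RE-bla cells are treated with compound for 16 h at 37 C. LiveBLAzer detection mixture is then applied for 2 h at room temperature in the dark.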

[8] = p53 small molecule agonists, cell-based qHTS assay with human liver microsomes: qHTS cell viability counter screen (AID 1963579); also: nearly all actives have a fitted effect of over 45% in size
Outline: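 In this multiplexed counter screen, the reporter plates were subsequently treated with CellTiter-Glo so that cell viability, reflected by luminescence, could be recorded for p53RE-bla cells dosed 16 h with compounds under microsomal activation (HLM and NADPH).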

[9] = p53 small molecule agonists, cell-based qHTS assay with rat liver microsomes: qHTS cell viability counter screen (AID 1963580); also: nearly all actives have a fitted effect of over 45% in size
Outline: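 Luminescent ATP readout (CellTiter-Glo, 30 min at room temperature) reports viability of p53RE-bla HCT-116 cells after 16 h at 37 C with test compounds under metabolic activation by rat liver microsomes and NADPH at 0.5 mg/mL final each.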

[10] = p53 small molecule agonists, cell-based qHTS assay (AID 1963582; active = well fitted activation curve with a large enough effect in the signal ratio in the repeat runs, not every such curve was filed as active; the % refers to the signal ratio)
Outline: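 Beta-lactamase reporter cells (p53RE-bla) treated with compounds for 16 h at 37 C; FRET substrate, 2 h, room temperature; fluorescence intensity.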

[11] = target: 5-hydroxytryptamine receptor 2A (Homo sapiens) (UniProt P28223); assay: 5-hydroxytryptamine receptor 2A (HTR2A) small molecule antagonists, cell-based qHTS assay (AID 1963586); also: nearly all actives have a fitted effect of over 45% in size
5-hydroxytryptamine receptor 2A (Homo sapiens), sequence (P28223 whole entry, looked up): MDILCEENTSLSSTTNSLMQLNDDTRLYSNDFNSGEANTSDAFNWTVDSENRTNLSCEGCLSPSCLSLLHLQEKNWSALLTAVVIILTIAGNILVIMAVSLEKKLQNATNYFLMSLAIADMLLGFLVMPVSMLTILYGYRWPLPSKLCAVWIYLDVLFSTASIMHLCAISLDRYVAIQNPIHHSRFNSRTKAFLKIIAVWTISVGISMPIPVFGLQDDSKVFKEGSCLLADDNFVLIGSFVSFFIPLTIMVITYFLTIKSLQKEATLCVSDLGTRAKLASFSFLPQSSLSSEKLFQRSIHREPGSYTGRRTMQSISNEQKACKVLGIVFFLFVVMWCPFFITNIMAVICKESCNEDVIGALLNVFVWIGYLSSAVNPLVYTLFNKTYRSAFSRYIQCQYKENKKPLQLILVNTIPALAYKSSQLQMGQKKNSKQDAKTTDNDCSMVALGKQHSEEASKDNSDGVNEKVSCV
Outline: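 CHO cells stably expressing human HTR2A were plated for 18 h at 37 C, then loaded with calcium dye for 1 h. Compounds were preincubated 5 min at room temperature before DOI (4 nM solution) was added. Kinetic fluorescence was read for 3 min.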

[12] = target: 5-hydroxytryptamine receptor 2A (Homo sapiens) (UniProt P28223); assay: 5-hydroxytryptamine receptor 2A (HTR2A) small molecule agonists, cell-based qHTS assay (AID 1963587); also: nearly all actives have a fitted effect of over 30% in size
Outline: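 HTR2A-CHO cells, plated 18 h at 37 C/5% CO2, dye-loaded 1 h at 37 C; compounds in DMSO added by pin tool (agonist mode). Intracellular calcium flux read as kinetic fluorescence on FDSS over 2 min at 1 s intervals.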

[13] = target: Muscarinic acetylcholine receptor M1 (Homo sapiens) (UniProt P11229); assay: Cholinergic receptor muscarinic 1 (CHRM1) small molecule antagonists, cell-based qHTS assay (AID 1963588); also: nearly all actives have a fitted effect of over 40% in size
Muscarinic acetylcholine receptor M1 (Homo sapiens), sequence (P11229 whole entry, looked up): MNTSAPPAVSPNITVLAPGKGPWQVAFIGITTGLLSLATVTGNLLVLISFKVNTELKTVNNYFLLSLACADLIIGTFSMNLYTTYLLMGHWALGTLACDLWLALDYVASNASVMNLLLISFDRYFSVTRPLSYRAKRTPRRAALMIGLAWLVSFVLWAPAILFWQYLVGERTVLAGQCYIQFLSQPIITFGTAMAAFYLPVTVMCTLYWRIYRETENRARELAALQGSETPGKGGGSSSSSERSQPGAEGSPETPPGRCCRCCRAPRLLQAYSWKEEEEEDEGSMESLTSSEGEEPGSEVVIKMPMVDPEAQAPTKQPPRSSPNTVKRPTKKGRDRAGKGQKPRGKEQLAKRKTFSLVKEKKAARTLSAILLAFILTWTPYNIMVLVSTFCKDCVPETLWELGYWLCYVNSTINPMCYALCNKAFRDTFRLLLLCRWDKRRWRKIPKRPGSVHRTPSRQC
Outline: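 Compounds were tested at 15 concentrations in three independent runs. Dye-loaded CHRM1-CHO cells were exposed 5 min at room temperature before stimulation by acetylcholine added at 50nM. Intracellular calcium was read kinetically on FDSS for 3 min.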

[14] = target: Muscarinic acetylcholine receptor M1 (Homo sapiens) (UniProt P11229); assay: Cholinergic receptor muscarinic 1 (CHRM1) small molecule agonists, cell-based qHTS assay (AID 1963589); also: nearly all actives have a fitted effect of over 35% in size
Outline: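 qHTS, 15-point titration, 3 independent runs: compounds pin-transferred onto dye-loaded CHRM1-CHO cells (human M1), calcium fluorescence followed every second to detect agonism.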

[15] = cAMP Responsive Elements (CRE) small molecule agonists, cell-based qHTS assay (AID 1963590)
Outline: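 Quantitative HTS for CRE agonists: HEK 293T CRE-bla cells, overnight plating, 3 h compound incubation at 37 C/5% CO2, then 2 h room-temperature LiveBLAzer B/G FRET substrate loading.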

[16] = target: Beta-2 adrenergic receptor (Homo sapiens) (UniProt P07550); assay: Adrenergic beta2 receptor (ADRB2) small molecule antagonists, cell-based qHTS assay (AID 1963592); also: series mostly up to about 92 µM; nearly all actives have a fitted effect of over 50% in size
Beta-2 adrenergic receptor (Homo sapiens), sequence (P07550 whole entry, looked up): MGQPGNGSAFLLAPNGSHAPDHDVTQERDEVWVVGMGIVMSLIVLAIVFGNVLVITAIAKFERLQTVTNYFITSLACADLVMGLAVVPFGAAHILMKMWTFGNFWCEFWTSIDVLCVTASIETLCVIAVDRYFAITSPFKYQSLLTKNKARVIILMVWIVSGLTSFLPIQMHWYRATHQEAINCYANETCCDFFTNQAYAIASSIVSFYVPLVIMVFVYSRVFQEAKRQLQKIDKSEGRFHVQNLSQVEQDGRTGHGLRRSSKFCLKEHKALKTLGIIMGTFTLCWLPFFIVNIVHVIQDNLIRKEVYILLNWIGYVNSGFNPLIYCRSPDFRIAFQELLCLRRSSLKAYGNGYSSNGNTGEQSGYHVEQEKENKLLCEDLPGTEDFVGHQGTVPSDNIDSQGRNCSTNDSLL
Outline: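 Assay format: CHO-ADRB2 cells, 18-20hr seeding at 37C/5% CO2, then compound plus 1nM isoproterenol agonist mix for 0.5hr RT. Homogeneous time-resolved fluorescence cAMP detection after 1hr, expressed as 665/615 nm ratio.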

[17] = target: Beta-2 adrenergic receptor (Homo sapiens) (UniProt P07550); assay: Adrenergic beta2 receptor (ADRB2) small molecule agonists, cell-based qHTS assay (AID 1963593);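 also: CHO cells stably overexpressing human ADRB2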
Outline: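 CHO cells stably over-expressing ADRB2 were plated overnight at 37C, then dosed with compounds plus a stimulation mix containing 100uM IBMX and 25uM Ro-20-1724 for 0.5hr at room temperature. cAMP was measured by HTRF competition, 1hr.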

[18] = target: D(2) dopamine receptor (Homo sapiens) (UniProt P14416); assay: Dopamine D2 receptor (DRD2) small molecule agonists, cell-based qHTS assay (AID 1963594); also: nearly all actives have a fitted effect of over 35% in size
D(2) dopamine receptor (Homo sapiens), sequence (P14416 whole entry, looked up): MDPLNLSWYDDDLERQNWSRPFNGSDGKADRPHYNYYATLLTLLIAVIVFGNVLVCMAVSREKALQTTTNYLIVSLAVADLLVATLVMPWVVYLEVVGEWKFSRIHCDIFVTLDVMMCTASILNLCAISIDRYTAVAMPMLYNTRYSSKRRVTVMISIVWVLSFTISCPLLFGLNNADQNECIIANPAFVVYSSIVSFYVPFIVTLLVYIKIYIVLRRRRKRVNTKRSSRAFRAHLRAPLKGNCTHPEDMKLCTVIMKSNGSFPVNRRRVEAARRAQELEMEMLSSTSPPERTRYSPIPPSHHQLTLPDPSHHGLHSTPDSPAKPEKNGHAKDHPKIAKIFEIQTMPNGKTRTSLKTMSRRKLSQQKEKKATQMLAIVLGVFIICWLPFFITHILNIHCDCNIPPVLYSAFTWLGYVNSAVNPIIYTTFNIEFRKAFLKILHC
Outline: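 HEK293 cells stably expressing DRD2 were cultured 24 h at 37 C, then given Ro20-1724 (0.1 mM final) and compounds for 10 min at room temperature. NKH477 (200nM) was then added for 30 min. cAMP was read by HTRF.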

[19] = target: D(2) dopamine receptor (Homo sapiens) (UniProt P14416); assay: Dopamine D2 receptor (DRD2) small molecule antagonists, cell-based qHTS assay (AID 1963595; active = well fitted inhibition curve with a large enough effect in the signal ratio in the repeat runs, with a control signal flat; the % refers to the signal ratio)
Outline: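 Antagonism was scored as restored cAMP in HEK293-DRD2 cells. These cells were stimulated with 200 nM NKH477 and 12 nM quinpirole for 30 min at room temperature, in the presence of 0.1 mM Ro20-1724.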

[20] = cAMP Responsive Elements (CRE) small molecule antagonists, cell-based qHTS assay (AID 1963591; active = well fitted inhibition curve with a large enough effect in the signal ratio in the repeat runs, not every such curve was filed as active; the % refers to the signal ratio)
Outline: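 Fluorescence intensity from cleaved LiveBLAzer B/G substrate (2 h, room temperature) quantified CRE-bla activity in HEK 293T cells exposed 3 h to compound with 0.25 uM final NKH477.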

Measured: Potency

CN1CC(=O)N/C1=N/C(=O)Nc1cccc(Cl)c1
inactive: [1] | [2] | [3] | [4] | [5] | [6] | [7] | [8] | [9] | [10] | [11] | [12] | [13] | [14] | [15] | [16] | [17] | [18] | [19]

CC(=O)NCCCCCC(=O)O
inactive: [1] | [2] | [3] | [4] | [5] | [6] | [7] | [8] | [9] | [10] | [11] | [12] | [13] | [14] | [15] | [20] | [16] | [17] | [18] | [19]

CC(=O)OCC(=O)[C@@]1(OC(C)=O)[C@@H](C)C[C@H]2[C@@H]3C[C@H](F)C4=CC(=O)C=C[C@]4(C)[C@@]3(F)[C@@H](O)C[C@@]21C
inactive: [1] | [2] | [3] | [4] | [5] | [6] | [7] | [8] | [9] | [16] | [17] | [18] | [19]

OCCN1C[C@H](O)[C@@H](O)[C@H](O)[C@H]1CO
inactive: [1] | [2] | [3] | [4] | [5] | [6] | [7] | [8] | [9] | [10] | [11] | [12] | [13] | [14] | [15] | [20] | [16] | [17] | [19]

CC(=O)OC1CCC(C(C)(C)C)CC1 (stereo unspecified)
inactive: [1] | [2] | [3] | [4] | [5] | [6] | [7] | [8] | [9] | [10] | [11] | [12] | [13] | [14] | [15] | [20] | [17] | [18] | [19]

CN(C(=O)CCCOc1ccc2[nH]c(=O)ccc2c1)C1CCCCC1
active: [1] 10.6 µM
inactive: [2] | [3] | [4] | [5] | [6] | [7] | [8] | [9] | [16] | [17] | [18]

CCCCCCCCCCCC(C)=O
inactive: [1] | [2] | [3] | [4] | [5] | [6] | [7] | [8] | [9] | [10] | [11] | [12] | [13] | [14] | [15] | [20] | [17] | [18] | [19]
